Most compounds without a hit are left out; they make up all but 2.3% or so of the library.
CHRM1 PAM = human M1 muscarinic receptor positive allosteric modulators, primary screen, CHO-K1 cells, Fluo-8 calcium fluorescence, 1536-well. 360,000 tested, 0.088% active. AID 588819, 2011. CHO-K1 hM1, ACh EC20; 0% = ACh EC20, 100% = maximal ACh. Muscarinic acetylcholine receptor M1 (Homo sapiens), P11229. activation, % at 3 µM; in the data active means activation above about 19%, passing the limit was not always enough
Target sequence (P11229 whole entry, looked up): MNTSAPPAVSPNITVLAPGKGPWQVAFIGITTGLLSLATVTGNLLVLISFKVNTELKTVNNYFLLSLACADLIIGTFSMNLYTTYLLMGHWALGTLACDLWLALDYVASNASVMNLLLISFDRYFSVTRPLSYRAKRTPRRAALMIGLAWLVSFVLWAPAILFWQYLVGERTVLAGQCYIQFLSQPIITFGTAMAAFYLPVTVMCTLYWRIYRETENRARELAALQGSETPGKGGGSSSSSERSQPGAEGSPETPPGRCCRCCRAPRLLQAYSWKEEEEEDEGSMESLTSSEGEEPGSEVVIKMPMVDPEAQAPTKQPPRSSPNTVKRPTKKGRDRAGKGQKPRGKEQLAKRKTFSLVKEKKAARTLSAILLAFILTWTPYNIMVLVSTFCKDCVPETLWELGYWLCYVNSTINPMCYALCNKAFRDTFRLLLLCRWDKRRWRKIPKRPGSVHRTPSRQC
CHRM1 antagonist = human M1 muscarinic receptor antagonists, primary screen, CHO-K1 cells, Fluo-8 calcium fluorescence, 1536-well; CHO-K1 hM1, ACh EC80 antagonist; inhibition, % at 3 µM; 360,000 tested, 1.3% active;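 active means percent inhibition above its own plate's cutoff, namely the mean of that plate's compound wells plus 3 SD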;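 further: peak over basal fluorescence ratio during 140 s after agonist addition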
M1 PAM parental = nonselective calcium activators in parental CHO-K1 cells, primary screen, counter-screen for M1 PAM project, cell-based, Fluo-8 calcium fluorescence, full deck, 1536-well; ATP EC20; 0% at ATP EC20, 100% at ATP max; activation, % at 3 µM; 360,000 tested, 0.02% active;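 active means activation above the run cutoff, the mean activation of all test compounds plus 3 SD, cut at about 40% in these data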;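 further: peak over basal fluorescence ratio in a 140 s read after ATP addition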
M1 ag parental = counter-screen for M1 agonists: effect in parental CHO-K1 cells; Fluo-8 calcium fluorescence; scaled to maximal ATP response, vehicle zero; activation, % at 3 µM; 360,000 tested, 0.48% active; AID 602248, 2012; in the data active means activation above about 15%;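 further: untransfected CHO-K1 host cells lacking M1 receptor as counterscreen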
CHRM1 agonist = human M1 muscarinic receptor agonists, primary screen, Fluo-8 calcium fluorescence, CHO-K1 cells, HTS; Muscarinic acetylcholine receptor M1 (Homo sapiens), P11229; CHO-K1 hM1, agonist mode; 0% DMSO, 100% acetylcholine EC100; activation, % at 3 µM; 360,000 tested, 0.33% active;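 active means activation above the run's mean compound activation plus 3 SD, cut at about 16% in these data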;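 further: peak over basal fluorescence ratio within a 140 s kinetic read after compound addition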
CHO-K1 Ca antag = counter-screen for M1 antagonists: effect in parental CHO-K1 cells; ATP-induced calcium, Fluo-8 fluorescence; inhibition, % at 3 µM; 360,000 tested, 0.6% active; AID 602250;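 active means inhibition above a per-plate cutoff, the plate's mean sample inhibition plus 3 SD, cut at about 24% in these data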
Large screens that a line does not name were inactive.

COC(=O)c1ccc(Cn2c(O)c(N=O)c3ccccc32)o1	none
CN(C)C(=O)Nc1ccccc1CC[N+](=O)[O-]	none
CC1CC(=O)C2=C(C1)Nc1ncnn1C2c1ccccc1 (centres undefined)	CHO-K1 Ca antag 28
COc1ccc(CNC(=O)CCNS(=O)(=O)c2cc(Br)cnc2N)cc1	none
COc1ccccc1Nc1nc(N)nc(CN2CCC(Cc3ccccc3)CC2)n1	none
COCCNC(=O)C(c1ccc(F)cc1)N(C(=O)CCC(=O)Nc1ccccn1)c1cccc(C)c1 (centres undefined)	none
COc1ccc(C(=O)Nc2nc(CC(=O)NCc3ccc(F)cc3)cs2)cc1	M1 ag parental 20
C#CCOCCOCCOCCNc1nc(N2CCN(C(=O)CCCCCCCCCCNC(=O)[C@H]([C@@H](C)CC)n3cc(CCCCCN)nn3)CC2)nc(N2CCN(C(=O)CCCCCCCCCCNC(=O)[C@H](CO)n3cc(CCCCCN)nn3)CC2)n1	CHRM1 agonist 19
CCOC(=O)N1CCC(NC(=O)C2CCN(Cc3nc(-c4ccc(CC)cc4)oc3C)CC2)CC1	none
CCSc1nc2ccccc2c(=O)n1CCc1ccc(OC)c(OC)c1	CHRM1 antagonist 25
Cn1c(N)c(C(=O)CSc2nn(-c3ccc(F)cc3)c(=S)s2)c(=O)n(C)c1=O	none
CC1(C)C(=O)C=CC(=O)C(C)(C)C(=O)C=CC(=O)C(C)(C)C2=CC=C(O2)C(C)(C)C(=O)C=CC1=O	none
CCOC(=O)c1c(C)[nH]c(C(=O)COC(=O)COc2ccc(OC)cc2)c1C	M1 ag parental 16.2
Cc1noc(C)c1C(=O)OCC(=O)Nc1ccccc1C(=O)NC(C)c1ccccc1 (centres undefined)	M1 PAM parental 49
CCOc1ccc(N2CC(O)(c3cccs3)[N+]3=C2CCCC3)cc1 (centres undefined)	CHRM1 antagonist 41.0
CC1(C)Cc2cccc(OCC(=O)Nc3cc(C(F)(F)F)ccc3N3CCOCC3)c2O1	CHO-K1 Ca antag 30.3
COc1ccc(CC(=O)NC(=S)Nc2cccc(C)c2)cc1	CHRM1 agonist 26
C(=C\c1ccco1)/C1=NN(c2ccccc2)C(c2ccco2)C1 (centres undefined)	none
Cc1ccc(S(=O)(=O)c2cccc(S(=O)(=O)N3CCCC3)c2)cc1S(=O)(=O)N1CCCC1	CHRM1 antagonist 55
O=C(NN1C(=O)/C(=C/c2ccc(O)cc2)SC1=S)c1ccccc1O	none
CCOC(=O)c1ccc2c(c1)nc(C1CCN(S(=O)(=O)c3cccs3)CC1)n2CC	M1 ag parental 15.5
Cc1ccccc1NC(=O)C1CCCN(c2nnc(N3CCCC3=O)s2)C1 (centres undefined)	CHO-K1 Ca antag 25.7
O=C(NNC(=O)c1ccc(-n2cncn2)c([N+](=O)[O-])c1)c1cccc(Cl)c1	CHO-K1 Ca antag 47.5
N#Cc1c(NC(=O)c2ccc(-c3ccccc3[N+](=O)[O-])o2)sc2c1CCCC2	CHO-K1 Ca antag 28
Cc1ccc(S(=O)(=O)N(C)CC(=O)N(C)Cc2cccs2)cc1	none
CCOCCCNC(=O)c1c(C)[nH]c(C(=O)OCC)c1C	none
COc1ccc(C(CNC(=O)COc2cc(C)c(Cl)c(C)c2)N2CCCCC2)cc1 (centres undefined)	none
Cc1ccc(NC(=O)CSc2nc(=O)n(CCCN3CCOCC3)c3c2CCCC3)cc1	none
O=C(Nc1ccc(Cl)cc1)N1CCN(c2ccc3nnc(-c4ccc(F)cc4)n3n2)CC1	CHRM1 antagonist 41.5
COc1ccc(C(=O)NC(C(=O)OCC(=O)Nc2sccc2C(N)=O)C(C)C)cc1 (centres undefined)	none
CC(=O)c1c(C)nn(CC(=O)NC2CCCN(Cc3ccc(CC(C)C)cc3)C2)c1C (centres undefined)	CHRM1 antagonist 47
O=C1CS/C(=N/N=C/c2cccs2)N1Cc1ccc(F)cc1	none
FC(F)(F)c1cccc(CNC(=S)Nc2ccccc2)c1	CHO-K1 Ca antag 27
